# TRPML1 agonist: human mucolipin-1 channel agonism; 410,000 compounds, 0.12% hits; TRPML1-expressing cells, Ca2+ dye fluorescence, FDSS; AID 624414; activation, % (no concentration beside the values); Q9GZU1; in the data active = activation above about 50%; inconclusive = mostly about 30% to 49%; note: 0% is about no effect
#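 TRPML1-DL cells, Tet-induced overnight (~16 h, 37 degrees C), loaded 45-90 min at room temperature with Ca8 no-wash calcium dye plus quencher. FDSS fluorescence: 10 s baseline, compound pin-transfer, 110 s agonist read, then EC80 54-4 (4uM final) and 110 s antagonist read.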
# GLP-1R agonist: agonists of human GLP-1 receptor; Potency, µM (titrated, usually from 45.6 µM), for the others: at the highest dose activation, hits mostly activators; AID 624172; P43220; 380,000 compounds, 0.007% hits; HEK293 GLP-1R CRE-luciferase, luminescence, 4-6 h; cells express a hypersensitive GLP-1R form; note: potency is the fitted concentration of half-maximal effect; % of control where 0% means no effect
# Target sequence (P43220 whole entry, looked up): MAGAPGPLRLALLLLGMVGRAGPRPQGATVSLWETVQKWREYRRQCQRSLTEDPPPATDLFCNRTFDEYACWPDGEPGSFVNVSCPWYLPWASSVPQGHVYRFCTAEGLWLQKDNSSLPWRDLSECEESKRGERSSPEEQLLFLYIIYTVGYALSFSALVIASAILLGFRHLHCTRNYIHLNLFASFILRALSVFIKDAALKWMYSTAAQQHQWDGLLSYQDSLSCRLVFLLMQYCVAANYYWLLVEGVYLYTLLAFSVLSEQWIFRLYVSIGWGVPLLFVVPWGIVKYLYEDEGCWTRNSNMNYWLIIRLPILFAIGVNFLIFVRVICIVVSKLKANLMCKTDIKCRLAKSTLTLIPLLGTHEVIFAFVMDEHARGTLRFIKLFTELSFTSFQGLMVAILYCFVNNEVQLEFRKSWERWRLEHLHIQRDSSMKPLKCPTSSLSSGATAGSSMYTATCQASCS
# GLP-1R inv ag: inverse agonists of human GLP-1 receptor; Potency, µM (series often up to 38.3 µM), for inactives: at the top dose activity change, negative = inhibition, hits mostly inhibitors; HEK293 GLP-1R CRE-luciferase, luminescence, 24 h; GLP-1R form is constitutively active; 410,000 compounds, 1.6% hits; AID 624417; note: potency is the fitted concentration of half-maximal effect; % is set by controls: 0 for no effect and ±100 for the full control effect; nearly all actives have a fitted effect of over 55% in size
#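 HEK293 cells stably co-expressing a cAMP-responsive luciferase reporter and constitutively active GLP-1R were seeded, incubated 12 h, then exposed to compounds for 24 h at 37 C. Luminescence was read 12 min after detection reagent; inverse agonists lower signal.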
# HEK293 tox: cytotoxic in the GLP-1 receptor inverse agonist counter-screen; HEK293 cAMP-luciferase reporter cells, luminescence, 24 h; Potency, µM (highest dose often 38.3 µM), without a hit: at the top dose activity change, negative = inhibition, actives largely listed as inhibitors; 410,000 compounds, 0.13% hits; AID 624418;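 note: loss of luciferase light is scored as toxicity; potency is the fitted concentration of half-maximal effect; % is set by controls: 0 for no effect and ±100 for the full control effect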
#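 Cells in DMEM/10% Nu serum/1% pen-strep, 1536-well format. Pre-incubated 12 h, dosed with 23 nL compound, incubated a further 24 h. Luciferase detection, 12 min at room temp, luminescence.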
# TRPML1 inh: inhibitors of human TRPML1 channel; TRPML1-inducible cells, Ca2+ dye fluorescence, FDSS; hits give low values; inhibition of EC80 agonist-evoked calcium signal; AID 624415; 390,000 compounds, 0.02% hits; activity change, negative = inhibition, % (no concentration beside the values); in the data active = activity change below about -50%; inconclusive = between about -30% and that limit;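 note: stimulus is agonist 54-4 at its EC80 concentration; % is set by controls: 0 for no effect and ±100 for the full control effect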
#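 TRPML1-DL cells, Tet-induced overnight (~16 h, 37 °C) at 1,500 cells/well, were loaded with Ca8 no-wash dye plus quencher for 45-90 min at room temperature. Compounds were pinned during FDSS kinetic reading; agonist 54-4 at EC80 (4 uM final) then added.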
# Numbers without * were called inactive; ? = inconclusive; / = no result shown; [ ] = another dose, or the depositor's remark. Rows were chosen to be rich in hits. Some 1.8% of all compounds tested hit in one or more screens of this group. Unless noted, calls come from the whole dose curve; as a rule, active = well fitted curve in the direction sought with a large enough effect; inconclusive = small, poorly fitted or top-dose-only effect, or another doubt; inactive = no such curve, though single readings can be large; an effect the other way counts as inactive or inconclusive.
SMILES,TRPML1 agonist,GLP-1R agonist,GLP-1R inv ag,HEK293 tox,TRPML1 inh
Cc1ccc(O)c(N=Nc2nccs2)c1,0,1%,7.1µM*,?,-7
Cc1ccc2c(c1)C1CN(C)CCC1N2C(=S)NC(=O)c1ccc(Br)cc1 (configuration not stated),2,0%,11µM*,?,-18
Cc1sc2ncn(CCC(=O)O)c(=O)c2c1C,-1,-5%,-4%,0%,-7
COC(=O)c1[nH]c2cc(C)ccc2c1NC(=O)CN1CCOCC1,2,11%,26%,6%,21
COc1cc(NS(=O)(=O)c2ccc(OC)c(C)c2C)c(OC)cc1Cl,0,2%,4µM*,-22%,18
CCCC1=Nc2cc(C(=O)NCCCOCC)ccc2Sc2ccccc21,2,8%,-67%,-10%,2
Cc1[nH]c2ccccc2c1/C=N/NC(=O)c1cccc(S(=O)(=O)Nc2cccc(C(F)(F)F)c2)c1,1,0%,13µM*,?,-7
O=c1[nH]cc(CCc2ccccc2)c2ncncc12,-1,/,/,/,/
O=C(Nc1cccc2c1CCCC2)c1cc([N+](=O)[O-])ccc1Cl,0,-7%,3.2µM*,?,-1
O=C(CSc1nc2c(sc3ccccc32)c(=O)n1CCCN1CCCC1)NCc1ccco1,0,8%,10µM*,?,11
CCOc1ccccc1NC(=O)CCN(c1ccc(C)cc1)S(=O)(=O)c1ccccc1,2,5%,11µM*,12%,-2
CCCCOc1ccc(Cn2c(=O)sc3ccccc32)cc1,0,/,11µM*,26%,25
COc1ccccc1C(=O)NC1CCCCCCC1,-1,16%,7.1µM*,-7%,16
O=C(c1ccc(CS(=O)c2ccccc2Cl)o1)N1CCN(c2cccc(Cl)c2)CC1 (configuration not stated),0,/,0.89µM*,?,25
CCOc1ccccc1Nc1sc(C(=O)c2ccccc2)c(N)c1C(=O)Nc1ccc(F)cc1,3,/,-17%,1%,18
COc1ccc(-c2nc3ccccc3o2)cc1NC(=O)c1ccc(N2CCC(C)CC2)c([N+](=O)[O-])c1,1,/,13%,-10%,0
O.O=C([O-])CC([S-])C(=O)[O-].[Au+].[Na+].[Na+] (configuration not stated),/,-7%,/,/,/
CCN(CC)S(=O)(=O)c1ccc(N2CCN(c3ccccc3OC)CC2)c(N)c1,1,4%,10µM*,-1%,37
CCOC(=O)c1c(Nc2ccc(O)cc2)nnc(-c2ccccc2)c1-c1ccccc1,3,4%,-22%,-9%,26
COc1ccc(OCC(=O)N2c3ccc(C)cc3C3CN(C)CCC32)cc1 (configuration not stated),2,7%,-22%,11%,1
Cc1cccc(C(=O)NC(=S)NNC(=O)Cc2ccccc2)c1,21,5%,1%,24%,-22
O=S1(=O)CCOCCCN1Cc1cccc(Cl)c1,-1,/,/,/,/
CCCOc1ccccc1-c1nc(SCC(=O)c2ccccc2)n[nH]1,1,/,-24%,7%,9
CCOC(=O)C1=C[C@@H](C(=O)OCC)[C@@H]2C3=C(C(=O)C2(C)C)[C@H](c2ccccc2)[C@@H]2C(=O)N(c4ccccc4)C(=O)[C@@H]2[C@@H]3C1,1,/,/,/,-9
O=C1C=C(c2ccc(OC(F)(F)F)cc2)C[C@@H](c2ccc(Cl)cc2)C1,3,6%,10µM*,?,63
SMILES,TRPML1 agonist,GLP-1R agonist,GLP-1R inv ag,HEK293 tox,TRPML1 inh
CCN(CC)c1nc(OCCNC(=O)Nc2ccccc2)nc(N(CC)CC)n1,3,-2%,5µM*,?,13
CCc1ccccc1NC(=O)c1noc2c1CC(C(C)(C)C)CC2 (configuration not stated),-1,/,?,4%,62
COc1ccc(Nc2ncnc3c2c(C)c(C)n3CCCN(C)C)cc1,1,7%,11µM*,-10%,10
Cc1ccc2nc(-c3ccc(NC(=S)NC4CC(C)(C)NC(C)(C)C4)cc3)sc2c1,7,5%,5µM*,?,-9
Cc1cccc(C)c1NC(=O)c1cc(S(=O)(=O)N2CCCc3ccccc32)ccc1F,2,/,3.2µM*,19%,50
COc1ccccc1OCC(=O)Nc1oc(-c2ccccc2)c(-c2ccccc2)c1C#N,1,-14%,?,3%,-14
CC(=O)NCCCN(Cc1ccc(Cl)c(Cl)c1)c1ccc(Br)cn1,-1,/,/,/,/
CCN1CCc2c(sc(NC(=O)CSc3ccccc3)c2-c2nc3ccccc3s2)C1,70*,/,1%,114%,-14
COc1ccc2[nH]c3c(c2c1)CCN(C(=O)c1cccc(Cl)c1)C3c1ccc(F)cc1 (configuration not stated),0,0%,4.5µM*,2%,25
CC(C)Cc1cc(C(=O)Nc2ccc3c(c2)OCO3)no1,1,-2%,4µM*,20%,2
Cc1cc(NC(=O)CN2C(=O)CSc3ccc(S(=O)(=O)N(C)C)cc32)ccc1Br,1,/,?,-3%,-2
CCOC(=O)[C@H](CCc1ccccc1)NC(C)C(=O)N1CC2(CC1C(=O)O)SCCS2 (some centres not stated),/,-4%,/,/,/
O=C(Cn1ncc2c(Cl)cccc21)NCc1cccc(Br)c1,0,/,12%,9%,-5
C/C(=N\NC(=O)c1cc(-c2cccs2)nc2ccccc12)c1ccccn1,2,7%,2.8µM*,?,-11
COc1ccc(C(=O)/C=C/c2ccccc2)c(OC)c1,0,1%,10µM*,-16%,13
CN(c1ccccc1)S(=O)(=O)c1cccc(NC(=O)CSc2nncn2C)c1,-1,-1%,1%,0%,-3
CCc1c(C)c2ccccc2[nH]c1=O,-1,/,/,/,/
Clc1cccc(NCc2nnc(SCc3ccccc3Cl)o2)c1,-2,4%,0%,18%,29
Cc1cccc(N(C(=O)c2csnn2)C(C(=O)NCc2ccccc2)c2ccc(C)o2)c1 (configuration not stated),2,12%,?,-9%,3
COc1ccc(NC(=O)Cn2c(=O)ccc3cc(S(=O)(=O)N4CCCC4)ccc32)cc1Cl,1,-5%,10%,-6%,40
Cc1ccc(SC[C@H](C)CN2CC[C@H](C(C)(C)C)CCC2=O)cc1,1,10%,10µM*,1%,32
CCOC(=O)C1CCC(CN(Cc2ccc(OC)cc2)S(=O)(=O)c2ccc(F)c(C(=O)Nc3cc(Cl)ccc3OC)c2)CC1 (configuration not stated),1,/,?,21%,2

# High-throughput results deposited in PubChem BioAssay by National Center for Advancing Translational Sciences (NCATS).
